Molecules are shown by their SMILES. Hit rate of the full screen: of about 400,000 compounds, about 13,000 (3.2%) were called active. A call without a number means that no potency is given here. Inconclusive results (about 18%) are left out. Calls follow the shape of the dose curve; as a rule, active = well fitted cell-killing curve with a large enough effect; inconclusive = small, poorly fitted or top-dose-only effect, or effect the other way; inactive = flat fitted curve, though single readings scatter. The sample as a whole holds a higher share of actives than the screen did.
Potency is read from the fitted curve at half-maximal effect.

The nature of the assay: qHTS assay for MDR1-selective chemotherapeutics: Primary screen using the drug-selected MDR subline cells KB-V1. Also: nearly all actives have a fitted effect of over 60% in size. The conditions noted are these: KB-V1 MDR cells viability, CellTiter-Glo, 72 h; series mostly up to 46.1 µM. The method in brief: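 In this primary screen, KB-V1 cells overexpressing P-gp are incubated with library compounds (lowest to highest concentration) for 72 h at 37 degrees C before a luminescent ATP viability read.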
A general note: In qHTS, concentration-response curves come from the screen itself.
On to `NC(N)=Nc1nc(-c2ccccc2)c2cc(Cl)ccc2n1`, for which the Potency result was “inactive”.

As for `O=c1[nH]c(CN2CCOCC2)nc2cc(Cl)ccc12`, the Potency entry is “inactive”.

As for `CCOC(=O)c1c(NC(=O)CSc2cn(CCNC(=O)c3cccc(C(F)(F)F)c3)c3ccccc23)sc2c1CCC2`, the Potency result was “inactive”.

As for `CN(C)c1ccc(/C=c2\[nH]c(=O)/c(=C/c3ccc(N(C)C)cc3)[nH]c2=O)cc1`, the Potency entry is “inactive”.

Turning to `O=C(Nc1ccccn1)C1CCN(S(=O)(=O)c2ccccc2)CC1`, the Potency is 18.4 µM (active).

Regarding `Cc1ccc(C)c(S(=O)(=O)N2CCN(c3ncnc4sccc34)CC2)c1`, the Potency is 7.31 µM (active).

Take `CCCS(=O)(=O)NC(=O)C1(C)CCCN(C(=O)c2cc(C)on2)C1` (configuration not stated): the Potency result is “inactive”.

Turning to `Fc1ccccc1COc1cccc2cccnc12`, the Potency result was “inactive”.

For the compound `O=C(COc1cc(Cl)c(Cl)cc1Cl)NC(=O)NC1CCCC1`, the Potency entry is “inactive”.

On to `CCC1=Nc2cc(C(=O)NCCN3CCCC3)ccc2Sc2ccc(C)cc21`, for which the Potency result was “inactive”.

As for `COc1ccc(C(=O)Nc2cc(C)ccc2NC(=O)COc2ccccc2)cc1`, the Potency entry is “inactive”.

`CCOC(=O)C1(C)CCCN(C(=O)c2ccc(F)c(Cl)c2)C1` (configuration not stated): the Potency entry was “inactive”.

Turning to `Cc1ccc(C(C)C)cc1OCC(=O)Nc1ccccc1N1CCCC1`, the Potency result was “inactive”.

Regarding `O=C(C1CCN(S(=O)(=O)c2ccc(Br)s2)CC1)N1CCN(C2CCCCC2)CC1`, the Potency result is “inactive”.

Take `O=C(OCc1cn([C@@H]2C[C@H](c3ccc(Cl)cc3)N(Cc3cccs3)C[C@H]2O)nn1)c1ccccc1`: the Potency entry is “inactive”.

With `O=C(Nc1ccccc1C(=O)N1CCCCCC1)c1ccccc1Cl`, the Potency entry was “inactive”.

For `COc1cc(CNc2ncnc3c2ncn3[C@H]2CN(Cc3cccs3)C[C@@H](CO)O2)cc(OC)c1OC`, the Potency entry was “inactive”.

With `O=C1CCCc2c1[nH]c1ccc(Br)cc21`, the Potency is 0.517 µM (active).

For the compound `CC1Cc2ccccc2N1C(=O)CSc1nnc(-c2ccc(S(=O)(=O)N3CCCC3)cc2)n1C` (configuration not stated), the Potency is 16.4 µM (active).

Take `CC1CCCC(NC(=O)COC(=O)c2ccccc2C(=O)N(C)C2CCCCC2)C1C` (configuration not stated): the Potency entry is “inactive”.

For the compound `COCCNS(=O)(=O)c1cc(-c2nn3c(C)nnc3c3ccccc23)ccc1C`, the Potency entry was “inactive”.

Regarding `COc1ccc(S(=O)(=O)N2CCC(C(=O)N3CCc4ccccc4C3)CC2)cc1OC`, the Potency was 13 µM (active).

On to `CCc1nc2ccc(C(=O)NCc3ccc(OC)cc3)cn2c1N(CC)Cc1cccc(Br)c1`, for which the Potency entry is “inactive”.

For `COc1ccc(-c2cc(NC=O)c3ncc(-c4cccc(C(=O)N(C)C)c4)n3c2)c(OC)c1`, the Potency result was “inactive”.

For `CN(C)c1ccc(/C=C/c2c3ccccc3nc3ccccc23)cc1`, the Potency result was “inactive”.

As to `CCOc1cc(N2CCOCC2)c(OCC)cc1NC(=O)COc1cccc(Cl)c1`, the Potency entry is “inactive”.

For the compound `Cc1ccc(NC(=O)C2(N3CCC3=O)CCCCC2)cc1`, the Potency result was “inactive”.
